Test results: PubChem BioAssay (NCATS)
Results filed as inconclusive are left out. Entries that show only a call come without a potency. Calls of active or inactive are those of the source. Unless noted, calls come from the whole dose curve; as a rule, active = well fitted curve in the direction sought with a large enough effect; inconclusive = small, poorly fitted or top-dose-only effect, or another doubt; inactive = no such curve, though single readings can be large; an effect the other way counts as inactive or inconclusive.

Key:
[1] = biological target: Tyrosine-protein phosphatase non-receptor type substrate 1 (Homo sapiens) + Leukocyte surface antigen CD47 (Homo sapiens) (UniProt P78324+Q08722); experiment: CD47-SIRPalpha protein protein interaction - Alpha assay qHTS validation (AID 1347059);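 note: bead proximity luminescence from CD47 binding SIRPalpha after compound preincubation with SIRPalpha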
Tyrosine-protein phosphatase non-receptor type substrate 1 (Homo sapiens) + Leukocyte surface antigen CD47 (Homo sapiens), sequence (P78324 whole entry, looked up): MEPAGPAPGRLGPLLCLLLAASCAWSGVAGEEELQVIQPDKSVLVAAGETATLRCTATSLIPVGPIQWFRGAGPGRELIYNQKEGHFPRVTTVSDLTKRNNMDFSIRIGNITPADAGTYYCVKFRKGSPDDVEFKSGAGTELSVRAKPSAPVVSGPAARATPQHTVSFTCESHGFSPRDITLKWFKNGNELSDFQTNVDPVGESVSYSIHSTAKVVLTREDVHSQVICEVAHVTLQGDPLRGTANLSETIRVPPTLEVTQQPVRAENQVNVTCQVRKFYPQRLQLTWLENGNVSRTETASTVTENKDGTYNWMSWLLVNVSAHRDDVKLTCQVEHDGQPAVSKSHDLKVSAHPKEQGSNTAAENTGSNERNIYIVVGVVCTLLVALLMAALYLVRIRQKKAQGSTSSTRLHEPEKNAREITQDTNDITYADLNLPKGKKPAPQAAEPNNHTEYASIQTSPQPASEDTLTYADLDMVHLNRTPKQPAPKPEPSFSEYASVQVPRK
Tyrosine-protein phosphatase non-receptor type substrate 1 (Homo sapiens) + Leukocyte surface antigen CD47 (Homo sapiens), sequence (Q08722 whole entry, looked up): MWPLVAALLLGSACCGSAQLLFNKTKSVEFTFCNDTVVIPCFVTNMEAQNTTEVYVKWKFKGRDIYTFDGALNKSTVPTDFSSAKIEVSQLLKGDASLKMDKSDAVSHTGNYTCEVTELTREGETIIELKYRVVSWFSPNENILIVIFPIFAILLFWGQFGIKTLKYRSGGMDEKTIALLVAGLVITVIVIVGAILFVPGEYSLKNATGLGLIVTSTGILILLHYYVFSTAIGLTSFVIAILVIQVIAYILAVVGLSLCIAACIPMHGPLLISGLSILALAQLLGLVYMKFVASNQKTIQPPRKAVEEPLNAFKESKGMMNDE
In short: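 Biotinylated Avi-tagged SIRPalpha (25 nM) preincubated 30 min with compound, then His-tagged CD47 (12.5 nM) added 30 min; AlphaScreen with Ni-NTA acceptor and streptavidin donor beads. PBS pH 7.4, 0.05% IGEPAL, room temperature; 7-point titrations.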

[2] = biological target: Parathyroid hormone/parathyroid hormone-related peptide receptor (Homo sapiens) (UniProt Q03431); experiment: qHTS for PTHR1 Agonists: Optimization Screen against the NCGC LOPAC library (AID 1347079);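 note: GloSensor cAMP luminescence in HEK-293 GP2 cells expressing human PTHR1 with IBMX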; note: potency is the fitted concentration of half-maximal effect
Parathyroid hormone/parathyroid hormone-related peptide receptor (Homo sapiens), sequence (Q03431 whole entry, looked up): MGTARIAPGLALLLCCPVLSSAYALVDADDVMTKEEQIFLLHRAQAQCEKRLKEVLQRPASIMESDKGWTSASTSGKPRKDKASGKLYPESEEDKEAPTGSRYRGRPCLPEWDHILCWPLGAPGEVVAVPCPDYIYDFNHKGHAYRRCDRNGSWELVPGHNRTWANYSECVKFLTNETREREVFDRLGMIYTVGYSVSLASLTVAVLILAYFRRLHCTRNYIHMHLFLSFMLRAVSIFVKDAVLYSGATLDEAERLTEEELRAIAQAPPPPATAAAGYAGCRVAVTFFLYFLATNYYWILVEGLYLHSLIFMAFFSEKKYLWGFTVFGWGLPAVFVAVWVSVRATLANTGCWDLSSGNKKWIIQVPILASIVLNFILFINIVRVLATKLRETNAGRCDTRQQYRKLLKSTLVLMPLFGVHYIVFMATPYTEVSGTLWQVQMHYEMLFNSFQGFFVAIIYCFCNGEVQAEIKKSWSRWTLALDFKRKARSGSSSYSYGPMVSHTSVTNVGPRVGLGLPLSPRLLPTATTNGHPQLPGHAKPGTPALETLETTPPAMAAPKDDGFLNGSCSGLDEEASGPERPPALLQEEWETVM
In short: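 Agonist readout: GloSensor cAMP luminescence, read after 15 min at room temperature. HEK-293-derived GP2 line carries PTHR1; compounds tested as a titration for 1 hr at 37C in presence of IBMX. M-PTH (1-15) served as control.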

[3] = qHTS for Inhibitors of the Functional Ribonucleoprotein Complex (vRNP) of Lassa (LASV) Arenavirus: LASV Primary Screen - GLuc reporter signal (AID 1347082; calls by dose curve; tested in HEK293 reporter line; note: series mostly up to about 57 µM; nearly all actives have a fitted effect of over 60% in size)
[4] = qHTS for Inhibitors of the Functional Ribonucleoprotein Complex (vRNP) of Lassa (LASV) Arenavirus: Viability assay - alamar blue signal for LASV Primary Screen (AID 1347083; calls by dose curve; tested in HEK293 reporter line; note: nearly all actives have a fitted effect of over 80% in size; note: potency is the fitted concentration of half-maximal effect)
[5] = qHTS for Inhibitors of the Functional Ribonucleoprotein Complex (vRNP) of Lymphocytic Choriomeningitis Arenaviruses (LCMV): Viability assay - alamar blue signal for LCMV Primary Screen (AID 1347085; calls by dose curve; tested in HEK293 reporter line; note: nearly all actives have a fitted effect of over 80% in size; note: potency is the fitted concentration of half-maximal effect)
[6] = biological target: Nucleoprotein (Lymphocytic choriomeningitis virus (strain Armstrong)) (UniProt P09992); experiment: qHTS for Inhibitors of the Functional Ribonucleoprotein Complex (vRNP) of Lymphocytic Choriomeningitis Arenaviruses (LCMV): LCMV Primary Screen - GLuc reporter signal (AID 1347086; calls by dose curve; note: nearly all actives have a fitted effect of over 70% in size; note: potency is the fitted concentration of half-maximal effect)
Nucleoprotein (Lymphocytic choriomeningitis virus (strain Armstrong)), sequence (P09992 whole entry, looked up): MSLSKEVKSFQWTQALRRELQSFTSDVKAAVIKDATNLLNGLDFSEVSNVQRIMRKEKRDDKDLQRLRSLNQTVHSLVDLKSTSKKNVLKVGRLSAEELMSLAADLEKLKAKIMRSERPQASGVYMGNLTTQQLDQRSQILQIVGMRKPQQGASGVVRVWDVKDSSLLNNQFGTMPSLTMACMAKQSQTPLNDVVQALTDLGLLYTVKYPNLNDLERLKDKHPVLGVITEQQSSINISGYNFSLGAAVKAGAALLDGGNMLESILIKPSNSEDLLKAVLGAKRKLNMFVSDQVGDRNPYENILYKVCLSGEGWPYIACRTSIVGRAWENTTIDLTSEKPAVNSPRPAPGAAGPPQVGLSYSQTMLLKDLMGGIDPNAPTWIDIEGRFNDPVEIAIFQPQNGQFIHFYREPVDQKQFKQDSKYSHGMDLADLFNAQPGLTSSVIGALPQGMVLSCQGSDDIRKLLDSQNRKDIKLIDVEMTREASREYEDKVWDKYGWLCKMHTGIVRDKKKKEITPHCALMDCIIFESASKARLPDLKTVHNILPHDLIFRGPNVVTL

CCCN1CCc2cccc3c2[C@H]1Cc1ccc(O)c(O)c1-3
Potency [1]: inactive | Potency [2]: inactive | Potency [3]: inactive | Potency [4]: inactive | Potency [5]: inactive | Potency [6]: inactive

CP(=O)(O)C1=CCNCC1
Potency [1]: inactive | Potency [2]: inactive | Potency [3]: inactive | Potency [4]: inactive | Potency [5]: inactive | Potency [6]: inactive

CCCN(CCC)CCc1ccc(O)c(O)c1
Potency [1]: inactive | Potency [2]: inactive | Potency [3]: inactive | Potency [4]: inactive | Potency [5]: inactive | Potency [6]: inactive

CO[C@H]1CC=C2CCN3CCC4=C(CC(=O)OC4)[C@]23C1
Potency [1]: inactive | Potency [2]: inactive | Potency [3]: inactive | Potency [4]: inactive | Potency [5]: inactive | Potency [6]: inactive

C=CCN1CCC23c4c5ccc(O)c4O[C@H]2C(=O)CC[C@@]3(O)C1C5 (stereo partly drawn)
Potency [1]: inactive | Potency [2]: inactive | Potency [3]: inactive | Potency [4]: inactive | Potency [5]: inactive | Potency [6]: inactive

C[N+](C)(C)CC#CCN1CCCC1=O
Potency [1]: inactive | Potency [2]: inactive | Potency [3]: inactive | Potency [4]: inactive | Potency [5]: inactive | Potency [6]: inactive

c1ccc2c(N3CCNCC3)cccc2c1
Potency [1]: inactive | Potency [2]: inactive | Potency [3]: inactive | Potency [4]: inactive | Potency [5]: inactive | Potency [6]: inactive

c1ccc2cc(CC3=NCCN3)ccc2c1
Potency [1]: inactive | Potency [2]: inactive | Potency [3]: inactive | Potency [4]: inactive | Potency [5]: inactive | Potency [6]: inactive

O=C1CC[C@@]2(O)C3Cc4ccc(O)c5c4C2(CCN3CC2CC2)[C@H]1O5 (stereo partly drawn)
Potency [1]: inactive | Potency [2]: inactive | Potency [3]: inactive | Potency [4]: inactive | Potency [5]: inactive | Potency [6]: inactive

Cc1cc([C@@H]2CCCN2C)on1
Potency [1]: inactive | Potency [2]: inactive | Potency [3]: inactive | Potency [4]: inactive | Potency [5]: inactive | Potency [6]: inactive

Clc1ccc(N2CC3CCC(C2)N3)nn1
Potency [1]: inactive | Potency [2]: inactive | Potency [3]: inactive | Potency [4]: inactive | Potency [5]: inactive | Potency [6]: inactive

C#CCN[C@H](C)Cc1ccccc1
Potency [1]: inactive | Potency [2]: inactive | Potency [3]: inactive | Potency [4]: inactive | Potency [5]: inactive | Potency [6]: inactive

CC(N)[C@H](O)c1ccc(O)c(O)c1 (stereo partly drawn)
Potency [1]: inactive | Potency [2]: inactive | Potency [3]: inactive | Potency [4]: inactive | Potency [5]: inactive | Potency [6]: inactive

Cc1[nH]c2ccc(O)cc2c1CCN
Potency [1]: inactive | Potency [2]: inactive | Potency [3]: inactive | Potency [4]: inactive | Potency [5]: inactive | Potency [6]: inactive

NCC(O)c1cc(O)c(O)cc1F (stereo not drawn)
Potency [1]: inactive | Potency [2]: inactive | Potency [3]: inactive | Potency [4]: inactive | Potency [5]: inactive | Potency [6]: inactive

CN(C(=O)Cc1ccc(Cl)c(Cl)c1)C(CN1CCCC1)c1cccc(OCC(=O)O)c1 (stereo not drawn)
Potency [1]: inactive | Potency [2]: inactive | Potency [3]: inactive | Potency [4]: inactive | Potency [5]: inactive | Potency [6]: inactive

C[C@H](N)Cc1cccc(C(F)(F)F)c1
Potency [1]: inactive | Potency [2]: inactive | Potency [3]: inactive | Potency [4]: inactive | Potency [5]: inactive | Potency [6]: inactive

NC(C(=O)O)c1cc(=O)[nH]o1 (stereo not drawn)
Potency [1]: inactive | Potency [2]: inactive | Potency [3]: inactive | Potency [4]: inactive | Potency [5]: inactive | Potency [6]: inactive

C[N+]1(C)CCN(c2ccccc2)CC1
Potency [1]: inactive | Potency [2]: inactive | Potency [3]: inactive | Potency [4]: inactive | Potency [5]: inactive | Potency [6]: inactive

CC(=O)NBr
Potency [1]: inactive | Potency [2]: inactive | Potency [3]: inactive | Potency [4]: inactive | Potency [5]: inactive | Potency [6]: inactive

N[C@@H](Cn1oc(=O)[nH]c1=O)C(=O)O
Potency [1]: inactive | Potency [2]: inactive | Potency [3]: inactive | Potency [4]: inactive | Potency [5]: inactive | Potency [6]: inactive

C[N+]1(C)CCc2cc3c(cc2[C@H]1[C@@H]1OC(=O)c2c1ccc1c2OCO1)OCO3
Potency [1]: inactive | Potency [2]: inactive | Potency [3]: inactive | Potency [4]: inactive | Potency [5]: inactive | Potency [6]: inactive

CC(N)c1cccc(Cl)c1Cl (stereo not drawn)
Potency [1]: inactive | Potency [2]: inactive | Potency [3]: inactive | Potency [4]: inactive | Potency [5]: inactive | Potency [6]: inactive

COC(=O)N1CCN(C(=O)Cc2ccc(Cl)c(Cl)c2)C(CN2CCCC2)C1 (stereo not drawn)
Potency [1]: inactive | Potency [2]: inactive | Potency [3]: inactive | Potency [4]: inactive | Potency [5]: inactive | Potency [6]: inactive

CCCCCCCCCCCCCC(=O)O[C@@H]1[C@@H](C)[C@@]2(O)[C@@H](C=C(CO)C[C@@]3(O)C(=O)C(C)=C[C@@H]23)C2C(C)(C)[C@@]21OC(C)=O (stereo partly drawn)
Potency [1]: inactive | Potency [2]: inactive | Potency [3]: inactive | Potency [4]: inactive | Potency [5]: inactive | Potency [6]: inactive

CCCn1c(=O)c2[nH]c(C3CCCC3)nc2n(CCCOC(=O)c2ccc(S(=O)(=O)F)cc2)c1=O
Potency [1]: inactive | Potency [2]: inactive | Potency [3]: inactive | Potency [4]: inactive | Potency [5]: inactive | Potency [6]: inactive

O=S1(=O)N(CCN2CC=C(c3c[nH]c4cc(F)ccc34)CC2)c2cccc3c2N1CCC3
Potency [1]: inactive | Potency [2]: inactive | Potency [3]: inactive | Potency [4]: inactive | Potency [5]: inactive | Potency [6]: inactive

C[C@H](N)CN1CCc2ccc(Br)cc21
Potency [1]: inactive | Potency [2]: inactive | Potency [3]: inactive | Potency [4]: inactive | Potency [5]: inactive | Potency [6]: inactive

CC(N)Cc1c[nH]c2ccc(OCc3cccs3)cc12 (stereo not drawn)
Potency [1]: inactive | Potency [2]: inactive | Potency [3]: inactive | Potency [4]: inactive | Potency [5]: inactive | Potency [6]: inactive

C[N+](C)(C)CCOC(=O)CBr
Potency [1]: inactive | Potency [2]: inactive | Potency [3]: inactive | Potency [4]: inactive | Potency [5]: inactive | Potency [6]: inactive

C[N+]1(C)CCOC(O)(c2ccc(-c3ccc(C4(O)C[N+](C)(C)CCO4)cc3)cc2)C1 (stereo not drawn)
Potency [1]: inactive | Potency [2]: inactive | Potency [3]: inactive | Potency [4]: inactive | Potency [5]: inactive | Potency [6]: inactive

OCc1cnc[nH]1
Potency [1]: inactive | Potency [2]: inactive | Potency [3]: inactive | Potency [4]: inactive | Potency [5]: inactive | Potency [6]: inactive

COc1ccc(OC)c(C(O)C(C)N)c1 (stereo not drawn)
Potency [1]: inactive | Potency [2]: inactive | Potency [3]: inactive | Potency [4]: inactive | Potency [5]: inactive | Potency [6]: inactive

C[N+]1(C)C2CCC1CC(OC(=O)c1c[nH]c3ccccc13)C2 (stereo not drawn)
Potency [1]: inactive | Potency [2]: inactive | Potency [3]: inactive | Potency [4]: inactive | Potency [5]: inactive | Potency [6]: inactive

C[C@H](Cc1ccc2c(c1)OC(C(=O)O)(C(=O)O)O2)NC[C@H](O)c1cccc(Cl)c1
Potency [1]: inactive | Potency [2]: inactive | Potency [3]: inactive | Potency [4]: inactive | Potency [5]: inactive | Potency [6]: inactive

CCCC[N+]1(C)C2CC(OC(=O)[C@H](CO)c3ccccc3)CC1C1OC12 (stereo partly drawn)
Potency [1]: inactive | Potency [2]: inactive | Potency [3]: inactive | Potency [4]: inactive | Potency [5]: inactive | Potency [6]: inactive

CCCN(CCC)C1Cc2cc(OC)c(OC)cc2C1
Potency [1]: inactive | Potency [2]: inactive | Potency [3]: inactive | Potency [4]: inactive | Potency [5]: inactive | Potency [6]: inactive

COc1ccc(CNC(=O)/C=C/c2ccc3[nH]cc(CCN(C)C)c3c2)cc1
Potency [1]: inactive | Potency [2]: inactive | Potency [3]: inactive | Potency [4]: inactive | Potency [5]: inactive | Potency [6]: inactive

C=CCN1CC[C@]23c4c5ccc(O)c4O[C@H]2/C(=N/NC(=O)c2ccccc2)CC[C@@]3(O)[C@H]1C5
Potency [2]: inactive | Potency [3]: inactive | Potency [4]: inactive | Potency [5]: inactive | Potency [6]: inactive

CCN(CCCl)Cc1ccccc1Br
Potency [2]: inactive | Potency [3]: inactive | Potency [4]: inactive | Potency [5]: inactive | Potency [6]: inactive

C[C@@H]1O[C@@H](O[C@H]2C[C@@H](O)[C@]3(CO)[C@@H]4C(CC[C@]3(O)C2)[C@@]2(O)CC[C@H]([C@@H]3COC(=O)C3)[C@@]2(C)C[C@H]4O)[C@H](O)[C@H](O)[C@H]1O (stereo partly drawn)
Potency [1]: inactive | Potency [2]: inactive | Potency [4]: 3.98 µM (active) | Potency [5]: 2.24 µM (active) | Potency [6]: 2 µM (active)

CCS(=O)(=O)Nc1cccc(C(=C2CCCCC2)c2cnc[nH]2)c1
Potency [1]: inactive | Potency [2]: inactive | Potency [3]: inactive | Potency [4]: inactive | Potency [5]: inactive | Potency [6]: inactive

CCNC(=O)[C@H]1O[C@@H](n2cnc3c(N)ncnc32)[C@H](O)[C@@H]1O
Potency [1]: inactive | Potency [2]: inactive | Potency [3]: inactive | Potency [4]: inactive | Potency [5]: inactive | Potency [6]: inactive

NC(Cc1ccc(N(CCCl)CCCl)cc1)C(=O)O (stereo not drawn)
Potency [2]: inactive | Potency [3]: inactive | Potency [4]: inactive | Potency [5]: inactive

NCC(CP(=O)(O)O)c1ccc(Cl)cc1 (stereo not drawn)
Potency [1]: inactive | Potency [2]: 18.9 µM (active) | Potency [3]: inactive | Potency [4]: inactive | Potency [5]: inactive | Potency [6]: inactive

CCCN1CC[C@@H]2c3cc(O)ccc3CC[C@@H]21
Potency [1]: inactive | Potency [2]: inactive | Potency [3]: inactive | Potency [4]: inactive | Potency [5]: inactive | Potency [6]: inactive

NCCc1ccc(S(=O)(=O)F)cc1
Potency [1]: inactive | Potency [2]: inactive | Potency [3]: inactive | Potency [4]: inactive | Potency [5]: inactive | Potency [6]: inactive

N[C@@]1(C(=O)O)CC[C@@H](C(=O)O)C1
Potency [1]: inactive | Potency [2]: inactive | Potency [3]: inactive | Potency [4]: inactive | Potency [5]: inactive | Potency [6]: inactive

COc1ccc2c(c1)/C(=C/c1cnc[nH]1)C(=O)N2
Potency [2]: inactive

CN1CCc2cccc(Cl)c2CC1
Potency [1]: inactive | Potency [2]: inactive | Potency [3]: inactive | Potency [4]: inactive | Potency [5]: inactive | Potency [6]: inactive

NC(N)=Nc1ccc2[nH]c3c(c2c1)C[C@@]1(O)[C@H]2Cc4ccc(O)c5c4[C@@]1(CCN2CC1CC1)[C@H]3O5
Potency [1]: inactive | Potency [2]: inactive | Potency [3]: inactive | Potency [4]: inactive | Potency [5]: inactive | Potency [6]: inactive

CCCN(CCC)C1CCc2cccc(O)c2C1 (stereo not drawn)
Potency [1]: inactive | Potency [2]: inactive | Potency [3]: inactive | Potency [4]: inactive | Potency [5]: inactive | Potency [6]: inactive

NC(=O)COc1c(F)cc(SCCNS(=O)(=O)c2ccccc2)cc1F
Potency [1]: inactive | Potency [2]: inactive | Potency [3]: inactive | Potency [4]: inactive | Potency [5]: inactive | Potency [6]: inactive
